{"source": "PubChem BioAssay (NCI)", "assay_in_all_cases": "NCI-60 one-dose screen, 48 h (100 = growth as untreated, 0 = no growth, -100 = all killed)", "key": {"SK-MEL-2 melanoma": {"system": "SK-MEL-2 melanoma"}, "EKVX NSCLC": {"system": "EKVX NSCLC"}, "SN12C renal": {"system": "SN12C renal"}, "UO-31 renal": {"system": "UO-31 renal"}, "TK-10 renal": {"system": "TK-10 renal"}, "ACHN renal": {"system": "ACHN renal"}, "CAKI-1 renal": {"system": "CAKI-1 renal"}, "A498 renal": {"system": "A498 renal"}, "CCRF-CEM leukemia": {"system": "CCRF-CEM leukemia"}, "MOLT-4 leukemia": {"system": "MOLT-4 leukemia"}, "SR leukemia": {"system": "SR leukemia", "conditions": "10 µM unless noted"}, "RPMI-8226 leukemia": {"system": "RPMI-8226 leukemia"}, "OVCAR-8 ovarian": {"system": "OVCAR-8 ovarian"}, "OVCAR-5 ovarian": {"system": "OVCAR-5 ovarian"}, "OVCAR-4 ovarian": {"system": "OVCAR-4 ovarian"}, "SK-OV-3 ovarian": {"system": "SK-OV-3 ovarian", "conditions": "10 µM unless noted"}, "IGROV1 ovarian": {"system": "IGROV1 ovarian"}, "OVCAR-3 ovarian": {"system": "OVCAR-3 ovarian"}, "HS 578T breast": {"system": "HS 578T breast"}, "NCI/ADR-RES ovarian": {"system": "NCI/ADR-RES ovarian"}}, "note": "“And” between values parts separate entries of the source, which are not always exact repeats. Equal entries are not always repeated. About 83,000 compounds went through this panel and 20% of them were active in at least one assay; those are over-represented in the sample as a whole.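 Step 1: grow cells in 96-well plates. Step 2: add test compound at a single concentration. Step 3: incubate 48 h. Step 4: record percent growth.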 The source made the active and inactive calls. How the source made its calls: active means growth percent below 10; inactive means the rest.", "data": [{"smiles": "CCCCCCCCCCCCOc1ccccc1C=O", "values": [{"measurement": "growth", "setting": "SK-MEL-2 melanoma; 10 µM unless noted", "result": "112% (inactive)"}, {"measurement": "growth", "setting": "EKVX NSCLC; 10 µM unless noted", "result": "97% (inactive)"}, {"measurement": "growth", "setting": "SN12C renal; 10 µM unless noted", "result": "93.7% (inactive)"}, {"measurement": "growth", "setting": "UO-31 renal; 10 µM unless noted", "result": "65.1% (inactive)"}, {"measurement": "growth", "setting": "TK-10 renal; 10 µM unless noted", "result": "118% (inactive)"}, {"measurement": "growth", "setting": "ACHN renal; 10 µM unless noted", "result": "101% (inactive)"}, {"measurement": "growth", "setting": "CAKI-1 renal; 10 µM unless noted", "result": "84.9% (inactive)"}, {"measurement": "growth", "setting": "A498 renal; 10 µM unless noted", "result": "116% (inactive)"}, {"measurement": "growth", "setting": "CCRF-CEM leukemia; 10 µM unless noted", "result": "79.9% (inactive)"}, {"measurement": "growth", "setting": "MOLT-4 leukemia; 10 µM unless noted", "result": "78.3% (inactive)"}, {"measurement": "growth", "setting": "SR leukemia", "result": "84.9% (inactive)"}, {"measurement": "growth", "setting": "RPMI-8226 leukemia; 10 µM unless noted", "result": "96.4% (inactive)"}, {"measurement": "growth", "setting": "OVCAR-8 ovarian; 10 µM unless noted", "result": "94.6% (inactive)"}, {"measurement": "growth", "setting": "OVCAR-5 ovarian; 10 µM unless noted", "result": "101% (inactive)"}, {"measurement": "growth", "setting": "OVCAR-4 ovarian; 10 µM unless noted", "result": "86.5% (inactive)"}, {"measurement": "growth", "setting": "SK-OV-3 ovarian", "result": "95.7% (inactive)"}, {"measurement": "growth", "setting": "IGROV1 ovarian; 10 µM unless noted", "result": "112% (inactive)"}, {"measurement": "growth", "setting": "OVCAR-3 ovarian; 10 µM unless noted", "result": "108% (inactive)"}, {"measurement": "growth", "setting": "HS 578T breast; 10 µM unless noted", "result": "97% (inactive)"}, {"measurement": "growth", "setting": "NCI/ADR-RES ovarian; 10 µM unless noted", "result": "102% (inactive)"}]}, {"smiles": "CCc1ccccc1-n1c(N)c(C#N)c(-c2ccc(OC)c(OC)c2)c(C#N)c1=O", "values": [{"measurement": "growth", "setting": "SK-MEL-2 melanoma; 10 µM", "result": "108% (inactive)"}, {"measurement": "growth", "setting": "SK-MEL-2 melanoma; 100 µM", "result": "38% (inactive)"}, {"measurement": "growth", "setting": "EKVX NSCLC; 10 µM", "result": "106% (inactive)"}, {"measurement": "growth", "setting": "EKVX NSCLC; 100 µM", "result": "29.1% (inactive)"}, {"measurement": "growth", "setting": "SN12C renal; 10 µM", "result": "109% (inactive)"}, {"measurement": "growth", "setting": "SN12C renal; 100 µM", "result": "19.8% (inactive)"}, {"measurement": "growth", "setting": "UO-31 renal; 10 µM", "result": "85.2% (inactive)"}, {"measurement": "growth", "setting": "UO-31 renal; 100 µM", "result": "37.1% (inactive)"}, {"measurement": "growth", "setting": "TK-10 renal; 10 µM", "result": "114% (inactive)"}, {"measurement": "growth", "setting": "TK-10 renal; 100 µM", "result": "2.47% (active)"}, {"measurement": "growth", "setting": "ACHN renal; 10 µM", "result": "95.8% (inactive)"}, {"measurement": "growth", "setting": "ACHN renal; 100 µM", "result": "16.1% (inactive)"}, {"measurement": "growth", "setting": "CAKI-1 renal; 10 µM", "result": "97.5% (inactive)"}, {"measurement": "growth", "setting": "CAKI-1 renal; 100 µM", "result": "50.3% (inactive)"}, {"measurement": "growth", "setting": "A498 renal; 10 µM", "result": "120% (inactive)"}, {"measurement": "growth", "setting": "A498 renal; 100 µM", "result": "42.6% (inactive)"}, {"measurement": "growth", "setting": "CCRF-CEM leukemia; 10 µM", "result": "112% (inactive)"}, {"measurement": "growth", "setting": "CCRF-CEM leukemia; 100 µM", "result": "101% (inactive)"}, {"measurement": "growth", "setting": "MOLT-4 leukemia; 10 µM", "result": "95.7% (inactive)"}, {"measurement": "growth", "setting": "MOLT-4 leukemia; 100 µM", "result": "111% (inactive)"}, {"measurement": "growth", "setting": "SR leukemia", "result": "83% [100 µM] (inactive)"}, {"measurement": "growth", "setting": "RPMI-8226 leukemia; 10 µM", "result": "112% (inactive)"}, {"measurement": "growth", "setting": "RPMI-8226 leukemia; 100 µM", "result": "87.7% (inactive)"}, {"measurement": "growth", "setting": "OVCAR-8 ovarian; 10 µM", "result": "109% (inactive)"}, {"measurement": "growth", "setting": "OVCAR-8 ovarian; 100 µM", "result": "-24.4% (active)"}, {"measurement": "growth", "setting": "OVCAR-5 ovarian; 10 µM", "result": "107% (inactive)"}, {"measurement": "growth", "setting": "OVCAR-5 ovarian; 100 µM", "result": "48.6% (inactive)"}, {"measurement": "growth", "setting": "OVCAR-4 ovarian; 10 µM", "result": "113% (inactive)"}, {"measurement": "growth", "setting": "OVCAR-4 ovarian; 100 µM", "result": "28% (inactive)"}, {"measurement": "growth", "setting": "IGROV1 ovarian; 10 µM", "result": "107% (inactive)"}, {"measurement": "growth", "setting": "IGROV1 ovarian; 100 µM", "result": "22.2% (inactive)"}, {"measurement": "growth", "setting": "OVCAR-3 ovarian; 10 µM", "result": "113% (inactive)"}, {"measurement": "growth", "setting": "OVCAR-3 ovarian; 100 µM", "result": "13.4% (inactive)"}, {"measurement": "growth", "setting": "HS 578T breast; 10 µM", "result": "116% (inactive)"}, {"measurement": "growth", "setting": "HS 578T breast; 100 µM", "result": "27.2% (inactive)"}, {"measurement": "growth", "setting": "NCI/ADR-RES ovarian; 10 µM", "result": "111% (inactive)"}, {"measurement": "growth", "setting": "NCI/ADR-RES ovarian; 100 µM", "result": "22.1% (inactive)"}]}, {"smiles": "CC1=C(/C=C/C(C)=C/C=C/C(C)=C/C(=O)O)C(C)(C)CCC1", "values": [{"measurement": "growth", "setting": "SK-MEL-2 melanoma; 10 µM unless noted", "result": "87.5% (inactive) and 94.7% (inactive)"}, {"measurement": "growth", "setting": "EKVX NSCLC; 10 µM unless noted", "result": "84% (inactive) and 92.2% (inactive) and 87.7% (inactive)"}, {"measurement": "growth", "setting": "SN12C renal; 10 µM unless noted", "result": "81% (inactive) and 85.3% (inactive) and 73.8% (inactive)"}, {"measurement": "growth", "setting": "UO-31 renal; 10 µM unless noted", "result": "80.9% (inactive) and 64.5% (inactive) and 86.8% (inactive)"}, {"measurement": "growth", "setting": "TK-10 renal; 10 µM unless noted", "result": "101% (inactive) and 99.5% (inactive) and 109% (inactive)"}, {"measurement": "growth", "setting": "ACHN renal; 10 µM unless noted", "result": "94.9% (inactive) and 98.9% (inactive) and 94.8% (inactive)"}, {"measurement": "growth", "setting": "CAKI-1 renal; 10 µM unless noted", "result": "81.3% (inactive) and 87% (inactive) and 82.9% (inactive)"}, {"measurement": "growth", "setting": "A498 renal; 10 µM unless noted", "result": "20.2% (inactive) and 109% (inactive) and 86.7% (inactive)"}, {"measurement": "growth", "setting": "CCRF-CEM leukemia; 10 µM unless noted", "result": "78.5% (inactive) and 92.8% (inactive) and 103% (inactive)"}, {"measurement": "growth", "setting": "MOLT-4 leukemia; 10 µM unless noted", "result": "59.3% (inactive) and 99% (inactive) and 83.8% (inactive)"}, {"measurement": "growth", "setting": "SR leukemia", "result": "68.5% (inactive) and 87.1% (inactive) and 68.1% (inactive)"}, {"measurement": "growth", "setting": "RPMI-8226 leukemia; 10 µM unless noted", "result": "31.4% (inactive) and 4.62% (active) and 31.1% (inactive)"}, {"measurement": "growth", "setting": "OVCAR-8 ovarian; 10 µM unless noted", "result": "87% (inactive) and 89.2% (inactive)"}, {"measurement": "growth", "setting": "OVCAR-5 ovarian; 10 µM unless noted", "result": "120% (inactive) and 110% (inactive)"}, {"measurement": "growth", "setting": "OVCAR-4 ovarian; 10 µM unless noted", "result": "86.9% (inactive) and 92% (inactive) and 85% (inactive)"}, {"measurement": "growth", "setting": "SK-OV-3 ovarian", "result": "72% (inactive) and 90.2% (inactive) and 101% (inactive)"}, {"measurement": "growth", "setting": "IGROV1 ovarian; 10 µM unless noted", "result": "99.5% (inactive) and 96% (inactive) and 75.9% (inactive)"}, {"measurement": "growth", "setting": "OVCAR-3 ovarian; 10 µM unless noted", "result": "88.2% (inactive) and 95% (inactive) and 107% (inactive)"}, {"measurement": "growth", "setting": "HS 578T breast; 10 µM unless noted", "result": "77.1% (inactive) and 97.4% (inactive) and 75.8% (inactive)"}, {"measurement": "growth", "setting": "NCI/ADR-RES ovarian; 10 µM unless noted", "result": "90.9% (inactive) and 95% (inactive)"}]}]}
